Results from PubChem BioAssay AID1645872 (National Center for Advancing Translational Sciences (NCATS), 2021).
Records with an inconclusive call do not appear. Active and inactive are the calls of the source. The call rests on the fitted dose curve; in most records, active means well fitted inhibition curve with a large enough effect; inconclusive means small, poorly fitted or top-dose-only effect; inactive means flat fitted curve, though single readings scatter. Numbered stars: 1 amine (or outer) side, 2 acyl side, 3 side chain; on linkers, the order of the positions; unused ones are H or OH. Peptide text beside a SMILES is read from it. CO = O=C([*:1])[*:2]

target: Papain (Carica papaya) (UniProt P00784); assay: Confirmatory qHTS assay for inhibitors of the protease papain; conditions: papain Z-FR-AMC cleavage, fluorescence; series mostly up to 49.8 µM
Text: Principal Investigator: Sam Michael National Center for Advancing Translational Sciences, National Institutes of Health, Rockville, MD Current high-throughput screening (HTS) assay validation is often a manual process, though this can be enhanced by design-of-experiment approaches. An artificial intelligence-driven (AI/ML) assay optimization was developed as part of the NCATS A Specialized Platform for Innovative Research Exploration (ASPIRE) Initiative to accelerate preclinical drug discovery. We describe the development of an autonomous Cloud-based computational driven assay optimization system using the Kebotix adaptive optimization algorithm. The Kebotix Bayesian optimization algorithm identify and test the global optimum of the full 294 design-of-experiment (DOE) with a high optimization probability > 95%, and achieved a five-fold reduction in costs for reagents and lab supplies and HTE run-time. The proposed algorithm found suitable conditions for optimal assay performance. A cell-free assay for papain protease activity was chosen for proof-of-concept. This assay was ideal because its low cost and suitable for large amount of experiments, and previous NCATS experience would allow for historical comparisons. […] Described herein is the results of the papain qHTS assay.
PROTOCOL TABLE SEQUENCE No. (e.g., 1, 2, 3, etc.); PARAMETER (e.g., Cells, Incubation, Reagent, etc.); VALUE and DESCRIPTION. 1; Reagent; 3 uL; 4/3x Enzyme solution (working concentration of 5 nM) or 3 uL buffer 2; Compounds; 17 nL; library compounds and controls (working concentration of 169 nM - […]) 3; Time; 15 min; room temperature incubation 4; Reagent; 1 uL; 4x 2 uM Z-FR-AMC substrate 5; Centrifugation; 1000 rpm; 15 sec centrigure 6; Detection; Fluorescence Read 1; ViewLux plate reader 7; Time; 10 min; room temperature incubation 8; Detection; Fluorescence Read 2; ViewLux plate reader NOTES (numbers refer to Sequence numbers above; values are from representative experiments) 1; Dispense 3 uL of [4/3x] 5 nM Papain-buffer solution in medium-binding black solid-bottom Greiner plates (789176-F); columns 1-2 and […]. Dispense 3 uL of assay buffer (100 mM Na-acetate pH 5.5, 5 mM DL-Cysteine, 0.01% Tween20) to columns 3 and 4. 2; Compounds are single pin-transferred (17 nL) for a final concentration range of 0.664 nM - 39.2 uM. 3; Room temperature incubation. 4; Dispense 1 uL of [4x] 2 uM Z-FR-AMC substrate solution into the assay plate, columns 1 - 48. 5; Centrifuge the assay plate to remove bubbles. 6; Initial fluorescence signal (Read 1) is obtained using the ViewLux plate reader (PerkinElmer) equipped with a 340(30) nm excitation filter; 450(20) nm emission filter; 2 sec exposure time at energy set to 2000. 7; Room temperature incubation in the dark. 8; Final fluorescence signal (Read 2) is obtained using the ViewLux plate reader (PerkinElmer) equipped with a 340(30) nm excitation filter; 450(20) nm emission filter; 2 sec exposure time at energy set to 2000.

Sequence of Papain (Carica papaya) (P00784 whole entry, looked up): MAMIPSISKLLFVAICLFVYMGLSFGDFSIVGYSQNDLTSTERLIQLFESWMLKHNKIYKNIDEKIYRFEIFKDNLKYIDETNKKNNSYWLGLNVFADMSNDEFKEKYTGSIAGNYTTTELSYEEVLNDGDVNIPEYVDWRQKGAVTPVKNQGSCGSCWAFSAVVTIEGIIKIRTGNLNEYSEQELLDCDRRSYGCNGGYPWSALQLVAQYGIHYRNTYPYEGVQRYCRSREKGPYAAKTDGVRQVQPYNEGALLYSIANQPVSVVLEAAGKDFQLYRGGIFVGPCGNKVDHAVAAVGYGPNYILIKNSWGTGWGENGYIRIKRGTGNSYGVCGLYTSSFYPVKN

**Q.** For `CC(=O)N[C@@H](CC(C)C)C(=O)N[C@@H](CC(C)C)C(=O)N[C@H](C=O)CCCN=C(N)N`, which Potency is on record?
**A.** Its Potency is 0.0102 µM (active).

**Q.** `N#Cc1nc(Nc2cc(F)cc(F)c2)nc(NC2CCCC2)n1` was tested. Which Potency did it give?
**A.** Its Potency is 0.162 µM (active).

**Q.** Which Potency does the source give for `N#Cc1nc(Nc2cccc(Cl)c2)nc(NC2CCCC2)n1` here?
**A.** Its Potency is 0.289 µM (active).

**Q.** How did the Potency turn out when `CCOc1nc(C#N)nc(N2CCCCC2)n1` was run?
**A.** Its Potency is 0.182 µM (active).

**Q.** How did the Potency turn out when `Cc1cccc(Nc2nc(C#N)nc(NC3CCCC3)n2)c1` was run?
**A.** The Potency was 0.0647 µM (active).

**Q.** For `N#Cc1nc(Nc2cccc(F)c2)nc(NC2CCCC2)n1`, which Potency is on record?
**A.** Its Potency is 0.115 µM (active).

**Q.** `CC(C)C[C@H](NC(=O)[C@@H](NC(=O)N[C@@H](Cc1ccccc1)C(=O)O)[C@H]1CCN=C(N)N1)C(=O)N[C@H](C=O)Cc1ccccc1` was tested. Which Potency did it give?
**A.** Its Potency is 0.0102 µM (active).

**Q.** How did the Potency turn out when `N#Cc1nc(Nc2ccccc2)nc(NC2CCCC2)n1` was run?
**A.** Its Potency is 0.0814 µM (active).

**Q.** `COc1cccc(Nc2nc(C#N)nc(NC3CCCC3)n2)c1` was tested. Which Potency did it give?
**A.** The Potency was 0.0576 µM (active).

**Q.** How did the Potency turn out when `CC(C)C(NC(=O)C(CCCN=C(N)N)NC(=O)NC(Cc1ccccc1)C(=O)O)C(=O)NC(C=O)CCCN=C(N)N` (stereo not drawn) ({Phe-CO}-Arg-Val-Arg-aldehyde; configuration not given here) was run?
**A.** Its Potency is 0.0129 µM (active).

**Q.** With `N#Cc1nc(Nc2ccc(F)cc2)nc(NC2CCCC2)n1` as the compound, how does the Potency read?
**A.** Its Potency is 0.102 µM (active).

**Q.** `O=c1oc(Cl)c(Cl)c2ccccc12` was tested. Which Potency did it give?
**A.** The Potency was “inactive”.

**Q.** How did the Potency turn out when `COc1ccc(Nc2nc(C#N)nc(NC3CCCC3)n2)cc1` was run?
**A.** Its Potency is 0.102 µM (active).
